Test results from PubChem BioAssay AID434962 (The Scripps Research Institute Molecular Screening Center, 2010).
Screen size: about 320,000 compounds; about 1,300 (0.41%) were called active.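 How the source made its calls: active means percent inhibition above the average of all tested compounds plus 3 SD, set per screening campaign (cut at about 16% in these data); inactive means the rest.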 For the sample, actives were picked, then their nearest neighbours and some compounds at random.

Target: Insulin-degrading enzyme (Homo sapiens) (UniProt P14735)
Sequence (P14735 whole entry, looked up): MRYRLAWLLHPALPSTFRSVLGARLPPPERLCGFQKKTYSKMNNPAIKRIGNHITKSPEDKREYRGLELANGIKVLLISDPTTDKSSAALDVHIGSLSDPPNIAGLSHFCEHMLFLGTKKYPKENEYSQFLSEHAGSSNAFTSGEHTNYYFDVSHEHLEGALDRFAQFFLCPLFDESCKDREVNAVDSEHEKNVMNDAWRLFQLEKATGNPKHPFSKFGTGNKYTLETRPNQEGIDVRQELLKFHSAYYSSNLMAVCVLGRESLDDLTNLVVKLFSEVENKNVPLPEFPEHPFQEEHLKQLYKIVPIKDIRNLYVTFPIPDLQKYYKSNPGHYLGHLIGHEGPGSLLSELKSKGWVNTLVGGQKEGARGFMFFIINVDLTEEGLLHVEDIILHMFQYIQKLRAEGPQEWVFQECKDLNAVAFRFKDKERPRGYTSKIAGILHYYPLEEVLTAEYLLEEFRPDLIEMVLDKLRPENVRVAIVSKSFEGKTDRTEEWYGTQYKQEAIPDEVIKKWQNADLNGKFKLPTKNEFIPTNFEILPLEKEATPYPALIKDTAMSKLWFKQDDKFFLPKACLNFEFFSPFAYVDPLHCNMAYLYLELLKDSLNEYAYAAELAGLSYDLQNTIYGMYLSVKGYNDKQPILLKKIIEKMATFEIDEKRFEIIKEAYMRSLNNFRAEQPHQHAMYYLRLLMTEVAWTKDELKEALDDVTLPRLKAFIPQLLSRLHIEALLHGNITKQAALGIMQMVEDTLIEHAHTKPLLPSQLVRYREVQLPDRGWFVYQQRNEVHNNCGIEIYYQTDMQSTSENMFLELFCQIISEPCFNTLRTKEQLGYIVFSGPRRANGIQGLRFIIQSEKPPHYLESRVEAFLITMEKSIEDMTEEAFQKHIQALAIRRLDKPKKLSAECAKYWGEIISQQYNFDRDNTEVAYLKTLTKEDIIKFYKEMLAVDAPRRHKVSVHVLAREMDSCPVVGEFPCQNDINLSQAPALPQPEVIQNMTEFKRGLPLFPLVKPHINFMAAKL
Assay: cellular IDE Abeta-cleavage inhibition – fluorescence polarization, HEK cells, FAbetaB substrate, primary screen (AID 434962);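 further: IDE supplied by intact live HEK cells; FP after avidin binding of uncleaved biotin substrate so inhibition keeps polarization high; 0% = DMSO wells and 100% = 60 µM reference IDE inhibitor Ii1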
Conditions: at 5.59 µM, hits give high values

inhibition, active:
CC1=CC(C)(C)Nc2ccc(OC(=O)CN3C(=O)C4CCCCC4C3=O)cc21 (stereo unspecified) 23.6%
CC(=O)N(C1=C(Cl)C(=O)c2ccccc2C1=O)c1ccc(C(=O)O)cc1 98.9%
O=C(Oc1c(-c2ccco2)oc2ccccc2c1=O)c1cccnc1 68.4%
O=[N+]([O-])c1c(NCCO)cc(Sc2nc3ccccc3s2)c2nonc12 21.8%
CC(C(=O)c1ccc(-c2ccccc2)cc1)[n+]1cccc(Br)c1 (stereo unspecified) 23.5%
Nc1c(C(=O)c2cccs2)sc2nsc(SCCN3CCCCC3)c12 23%
CCN1CCCC1CNc1ncnc2c1[nH]c1ccc(F)cc12 (stereo unspecified) 17%
CC(=O)c1cc(NC(=O)c2ccccc2)c(=O)oc1/C=C/N(C)C 16.3%
O=C(Nc1ccc(Sc2ccc(Br)cc2)cc1)c1ccco1 17.8%
Cc1nn(C)cc1C(=O)c1ccccc1 16.3%
Cc1c(C(=O)Nc2cccc(-c3nnc4n3CCCCC4)c2)oc2ccccc12 17.2%

inhibition, inactive:
Cc1ccc(CC(=O)N(C)CC(=O)N(CC(C)C)c2c(N)n(CC(C)C)c(=O)[nH]c2=O)cc1C -2.63%
O=C(CCc1nnc(Cc2ccc3c(c2)OCO3)o1)NCCc1ccccc1Cl 0.48%
COc1cccc(/C=C/C(=O)OCC(=O)N2CCCc3ccccc32)c1 0.1%
Cc1nn(C)cc1C(=O)Nc1ccccc1Br 2.37%
Cc1cc(OCCCC(=O)NCCN2C(=O)S/C(=C\c3cccnc3)C2=O)ccc1Cl 3.84%
O=C(COc1ccc(S(=O)(=O)N2CCOCC2)cc1Cl)N1CCOCC1 0.54%
Cc1ccccc1NC(=O)Cc1nc(COC(=O)c2ccc(C(F)(F)F)cc2)cs1 7.39%
Cc1cccc2sc(N(CCCN(C)C)C(=O)CCS(=O)(=O)c3ccccc3)nc12 1.58%
Cc1ccccc1NC(=O)c1nn(-c2ccc(F)c(F)c2)ccc1=O -4.03%
NC(=O)NC(=O)CSc1nc2cc([N+](=O)[O-])ccc2n1-c1cccc(C(F)(F)F)c1 -2.07%
Cc1ccc(C(=O)c2ccc(N3CCN(C)CC3)c([N+](=O)[O-])c2)cc1 -2.73%
O=C(CNC(=O)c1ccco1)NNC(=O)c1ccc(Br)cc1 2.95%
CC(=O)NCCc1ccc(S(=O)(=O)N(C)C2CCS(=O)(=O)C2)cc1 (stereo unspecified) -0.05%
O=C(O)c1ccc2c(c1)C(=O)N(c1ccc(/C=C/C(=O)c3ccccc3)cc1)C2=O 11.8%
Cc1nnc2n1N=C(c1ccc3c(c1)NC(=O)CO3)CS2 4.61%
Nc1nc(Br)c2ccccc2c1-c1ccc(F)cc1 -4.68%
CC(=O)c1ccc(S(=O)(=O)Nc2ccc(-c3ccc4nncn4n3)cc2)cc1 2.89%
Cc1ccccc1CSc1nnc(-c2ccccc2)c(=O)[nH]1 0.38%
COc1cccc(CNC(=O)Cn2c(=O)oc3cc(S(=O)(=O)N4CCCCC4)ccc32)c1 4.33%
O=C(Nc1ccc(O)cc1)c1ccc(NC(=O)c2ccco2)cc1 3.06%
Cc1cccn2c(=O)c(/C=C(\C#N)C(N)=O)c(N3CCCCCC3)nc12 15.9%
N#C/C(=C/c1ccc(N2CCOCC2)o1)C(=O)N1CCOCC1 14.4%
O=C1CCN(CCCc2ccccc2)CCN1CCO 9.53%
CN(C)/C=C1/Nc2ccccc2C1=O 1.5%
COc1ccc(CNC(=O)/C(C#N)=C/c2cccc(OC)c2OC)cc1 2.96%
CCN(CC(=O)NCc1ccc(F)cc1)S(=O)(=O)c1ccc(Cl)s1 7.4%
COc1ccc(/C=C2\SC(=S)N(CCC(=O)Nc3cccc(C(=O)O)c3)C2=O)cc1OC 1.95%
CC(OC(=O)c1ccc2noc(-c3ccccc3)c2c1)C(N)=O (stereo unspecified) 8.12%
CCN1CCCC1CNC(=O)c1cc2cc(OC)c(OC)cc2[nH]1 (stereo unspecified) 1.37%
C=CCN1C(=O)C2(OCCCO2)c2cccc(Cl)c21 1.02%
COc1cc(C(=O)NCC(=O)N2CC=C(c3ccccc3)CC2)cc(OC)c1OC -2.8%
CCOc1cc(/C=C(\C#N)c2nc(-c3cccs3)c(NC(C)=O)s2)ccc1O 11%
Cc1ccc(C)c(NC(=O)c2cc(-c3cc(C)cc(C)c3O)n[nH]2)c1 -3.27%
COc1ccccc1N(C)S(=O)(=O)c1ccc(C(=O)NC2CCCCCC2)cc1 -1.04%
CCOC(=O)N1CCN(C(=O)CSc2nc(=O)n3cccc(C)c3n2)CC1 -1%
CCn1c(O)c(N=NC2=NC(=O)CS2)c2cc(C)ccc21 5.14%
NS(=O)(=O)c1cccc(NC(=O)CC23CC4CC(CC(Br)(C4)C2)C3)c1 2%
O=C(/C=C/c1ccc2c(c1)OCCO2)c1ccc(O)cc1 -0.89%
Cc1c(NC(=O)C(C)OC(=O)c2cc3c4ccccc4n(C)c3s2)c(=O)n(-c2ccccc2)n1C (stereo unspecified) -0.34%
O=C(/C=C/c1ccccc1)Oc1coc(CSc2ncccn2)cc1=O 4.39%
COC(=O)c1cc(C(=O)OCC(=O)Nc2cc(C)on2)cc([N+](=O)[O-])c1 0.35%
CCCCN(C(=O)CSCC(=O)Nc1ccc(OC)cc1)c1c(N)n(CCC)c(=O)[nH]c1=O -1.31%
Cn1ncc2c(N3CCCCC3)nc(NCCCO)nc21 4.87%
Cc1cccc(-n2c(Cc3cc(=O)[nH]c(=O)[nH]3)nnc2SC(C)C)c1 6.03%
O=[N+]([O-])c1ccc(N(CCO)Cc2ccccc2)c([N+](=O)[O-])c1 0.66%
